From PubChem
A selection: hits, their analogues and other compounds. The true share with any hit is near 2.2%.
NTR1 ag – agonists of human NTR1, primary screen, imaging, U2OS cells, beta-arrestin-GFP, high content; actives 0.17% (n = 330,000); NTR1-U2OS beta-arrestin-GFP spot imaging, agonist mode; activation, % at 20 µM; Neurotensin receptor type 1 (Homo sapiens), P30989;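 active means activation at or above 40% of the spot to cytoplasm intensity ratio, with at least 20 cells analyzed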;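 further: 0% = DMSO without peptide and 100% = 100 nM NTR1 peptide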
M1 ag parental – counter-screen for M1 agonists: effect in parental CHO-K1 cells. Fluo-8 calcium fluorescence; scaled to maximal ATP response, vehicle zero. activation, % at 3 µM. actives 0.48% (n = 360,000). AID 602248, 2012; in the data active means activation above about 15%;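 further: untransfected CHO-K1 host cells lacking M1 receptor as counterscreen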
CHO-K1 Ca antag – counter-screen for M1 antagonists: effect in parental CHO-K1 cells. actives 0.6% (n = 360,000). inhibition, % at 3 µM. ATP-induced calcium, Fluo-8 fluorescence;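 active means inhibition above a per-plate cutoff, the plate's mean sample inhibition plus 3 SD, cut at about 24% in these data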;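 further: 0% = DMSO plus EC80 ATP and 100% = DMSO alone without ATP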
ANO1 activ – TMEM16A chloride channel activators or potentiators, primary screen, cell-based, HTS | AID 623877, 2012 | B-score at 10 µM | HEK293 TMEM16A/YFP-H148Q/I152L, iodide quench fluorescence; active compounds read low | actives 0.3% (n = 340,000) | Anoctamin-1 (Mus musculus), Q8BHY3;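 active means fluorescence-ratio B-score plate-corrected deviation score at least 3 library SD below zero, with starting fluorescence score within 5 deviations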;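 further: channel opened by trigger with iodide after compound preincubation; score built on the fluorescence ratio of max minus min over baseline; more negative score means more quench and so TMEM16A activation or potentiation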
Target sequence (Q8BHY3 whole entry, looked up): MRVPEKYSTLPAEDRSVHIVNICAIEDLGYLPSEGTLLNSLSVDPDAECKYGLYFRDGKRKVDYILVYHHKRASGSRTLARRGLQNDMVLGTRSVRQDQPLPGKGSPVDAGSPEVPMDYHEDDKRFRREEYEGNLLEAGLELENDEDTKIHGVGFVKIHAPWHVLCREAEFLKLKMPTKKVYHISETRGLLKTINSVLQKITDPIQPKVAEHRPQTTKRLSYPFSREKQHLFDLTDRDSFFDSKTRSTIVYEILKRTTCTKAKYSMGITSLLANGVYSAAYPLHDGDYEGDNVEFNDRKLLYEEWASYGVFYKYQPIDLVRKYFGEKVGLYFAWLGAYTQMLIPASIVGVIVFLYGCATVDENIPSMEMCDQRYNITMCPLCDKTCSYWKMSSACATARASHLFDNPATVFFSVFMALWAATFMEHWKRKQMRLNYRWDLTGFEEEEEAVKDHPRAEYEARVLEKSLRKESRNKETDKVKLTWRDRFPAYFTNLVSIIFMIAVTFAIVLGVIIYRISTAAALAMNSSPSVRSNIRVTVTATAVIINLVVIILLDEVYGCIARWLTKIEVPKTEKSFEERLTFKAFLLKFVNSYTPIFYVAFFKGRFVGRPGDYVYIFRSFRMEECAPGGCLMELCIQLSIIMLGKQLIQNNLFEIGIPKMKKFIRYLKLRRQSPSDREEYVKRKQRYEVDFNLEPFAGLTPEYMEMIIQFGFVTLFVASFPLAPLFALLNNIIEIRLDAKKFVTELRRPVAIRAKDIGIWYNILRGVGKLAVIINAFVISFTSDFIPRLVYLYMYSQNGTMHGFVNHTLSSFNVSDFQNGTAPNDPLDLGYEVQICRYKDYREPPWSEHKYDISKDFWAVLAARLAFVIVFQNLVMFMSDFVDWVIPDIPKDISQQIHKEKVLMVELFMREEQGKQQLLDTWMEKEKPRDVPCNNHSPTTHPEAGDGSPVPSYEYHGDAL
CHO-K1 Ca PAM – nonselective calcium activators in parental CHO-K1 cells, primary screen, counter-screen for M1 PAM project, cell-based, Fluo-8 calcium fluorescence, full deck, 1536-well; ATP EC20; 0% at ATP EC20, 100% at ATP max; activation, % at 3 µM; actives 0.02% (n = 360,000); AID 602247, 2012;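 active means activation above the run cutoff, the mean activation of all test compounds plus 3 SD, cut at about 40% in these data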;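 further: peak over basal fluorescence ratio in a 140 s read after ATP addition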
ANO1 block – TMEM16A chloride channel inhibitors, primary screen, cell-based, HTS; Anoctamin-1 (Mus musculus), Q8BHY3; HEK293 TMEM16A/YFP iodide influx fluorescence, ionomycin; normalized B-score (activity score, 25-100; higher = stronger inhibition) at 10 µM; actives 1.2% (n = 310,000);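 active means ratio plate-corrected score three or more library SD toward inhibition, starting fluorescence score within five deviations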;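 further: score derived from kinetic fluorescence span divided by baseline fluorescence per well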
* marks the source's active call; other numbers are inactive results; i = inactive; nt = not tested or not shown.

SMILES | NTR1 ag | M1 ag parental | CHO-K1 Ca antag | ANO1 activ | CHO-K1 Ca PAM | ANO1 block
Cc1ccc(Nc2ccc(-n3ccnc3)nn2)cc1C | 3 | 0 | -7 | i | 3 | i
CCOC(=O)c1c(N2C(=O)Nc3ccccc3N2O)n[nH]c1-c1cccc(Cl)c1 | 0 | 0 | 24* | i | -16 | i
CCC(C)N1C(=O)C2C(C(=O)Nc3cccc(OC)c3)C3C=CC2(O3)C1C(=O)NC1CCCCC1C (stereo unspecified) | 0 | -1 | 28* | i | -4 | i
COc1ccc(C(=O)NC(=S)NNC(=O)c2cccc(C)c2)cc1 | 1 | nt | nt | i | nt | 25*
CC1CCN(S(=O)(=O)c2ccc(NC(=O)[C@@H]3CCCN3C(=O)c3cccs3)cc2)CC1 | -2 | 0 | -11 | i | 4 | nt
CC1CCN(C(=O)C2CCN(c3nnc(-n4cccc4)s3)CC2)CC1 | 0 | 1 | 57* | i | 6 | i
CCOC(=O)Cc1csc(NC(=O)c2ccc(Br)cc2)n1 | 1 | 8 | 12 | i | -9 | i
O=C(Nc1nc2ccccc2s1)C1CCN(S(=O)(=O)c2cc([N+](=O)[O-])ccc2Cl)CC1 | 0 | 9 | 40* | i | -20 | i
CNC(=O)C[C@H]1C(=O)N(CCc2ccccc2)C[C@@H]1CSC | nt | 0 | -11 | nt | 25 | nt
COc1ccc(NC(=O)CNC(=O)C2CCCCC2)cc1 | 1 | 0 | 1 | i | -3 | i
CCCC(=O)Nc1c(-c2ccccc2)[nH][nH]c1=O | nt | 0 | 2 | nt | -3 | nt
COc1ccc(-c2oc3c(c2C#CC2(O)CCCCC2)C(OC)CCC3)cc1 (stereo unspecified) | nt | 0 | -5 | nt | -16 | nt
CC1(C(=O)NS(=O)(=O)c2ccccc2Cl)CCN1C(=O)C1(c2ccc(Cl)cc2)CCC1 (stereo unspecified) | nt | -1 | 48* | nt | -15 | nt
CCCCN1C(=O)C(CC(=O)NC2CCCCC2)CC(C(=O)N2CCCCCC2)=C1C (stereo unspecified) | nt | 0 | 14 | nt | -16 | nt
COc1ccc(CNC(=S)N/N=C(/C)c2ccccc2)cc1 | 4 | 0 | 0 | i | -5 | 25*
COc1ccc(C(C2C(=O)CC(C)(C)CC2=O)C2C(=O)CC(C)(C)CC2=O)cc1 | 1 | 19* | 9 | i | 12 | i
CN(C)/C=C/C1=CC(=O)CC(C)(C)C1 | -1 | -1 | 24* | i | -18 | i
CCn1c(=O)c(C(=O)NNC(=O)c2ccccc2Cl)c(O)c2ccccc21 | 4 | 35* | -16 | i | 22 | i
CC(=O)N1CCN(c2ccnc3cc(Cl)ccc23)CC1 | 0 | 1 | -8 | i | 16 | i
CCOc1ccc(OCC)c(Nc2cc(C)nc3nc(C)nn23)c1 | -1 | 0 | 34* | i | -11 | i
O=C(Nc1ccc2oc(Cc3ccc(Cl)cc3)nc2c1)c1cccnc1 | 2 | 4 | -10 | i | 14 | i
COc1ccc2oc(C(=O)OC/C(O)=C(\C#N)c3nc4ccccc4[nH]3)c(C)c2c1 | 4 | 1 | -14 | i | 19 | i
CCCc1cc(=O)oc2cc(OCC(=O)N3CCc4ccccc43)ccc12 | 1 | 0 | -11 | i | 8 | i
CC(C)(C)OC(=O)N1CCC[C@@H]1C(=O)NCc1ccccc1Cl | nt | 0 | -26 | nt | 26 | nt
CCCCCCSc1ccc([C@H]2N[C@@](C)(C(=O)OC)[C@H]3C(=O)N(C)C(=O)[C@@H]23)cc1 | 2 | 2 | 6 | i | -16 | 100*
SMILES | NTR1 ag | M1 ag parental | CHO-K1 Ca antag | ANO1 activ | CHO-K1 Ca PAM | ANO1 block
COc1ccc(S(=O)(=O)N2CCOCC2)cc1NC(=O)C1CC(=O)N(c2ccc3c(c2)OCCO3)C1 (stereo unspecified) | nt | 0 | -9 | nt | -5 | nt
COc1ccc(-n2c(C)nc(N)c2C(=O)c2ccccc2)cc1 | 0 | 1 | -8 | i | 15 | i
Cc1c(NC(=O)c2ccc(S(=O)(=O)N3CC(C)OC(C)C3)cc2)c(=O)n(-c2ccccc2)n1C (stereo unspecified) | -1 | 12 | 32* | i | -8 | i
COc1ccc([C@@H]2CC(=O)[C@@H]3CN(S(=O)(=O)c4ccc(Cl)cc4)[C@H](c4ccc(C)cc4)C[C@@H]3N2S(=O)(=O)c2ccccc2)cc1 | nt | 0 | -17 | nt | 11 | nt
O=C(NCCN1CCC(n2c(=O)[nH]c3ccccc32)CC1)c1ccc(C(F)(F)F)cc1C(F)(F)F | nt | 10 | 0 | nt | 5 | nt
CCOC1CCCc2oc(-c3ccc(N(C)C)cc3)c(C(=O)OC)c21 (stereo unspecified) | nt | 1 | -16 | nt | 13 | nt
O=C(O)CC(NS(=O)(=O)Cc1ccccc1)c1cccc([N+](=O)[O-])c1 (stereo unspecified) | 0 | 1 | -12 | i | 8 | i
O=C1NC(Cc2c[nH]c3ccccc23)C(=O)N1Cc1ccccc1 (stereo unspecified) | 2 | 1 | -4 | i | 5 | i
COc1ccc(NC(=O)N2c3ccc(OC)cc3C(C)=CC2(C)C)cc1 | 3 | 0 | 25* | i | 7 | i
Cc1cc(C)c2c(CN3CCN(c4ccccc4)CC3)cc(=O)oc2c1 | nt | -1 | -14 | nt | -9 | nt
O=c1[nH]c2cc3c(cc2cc1CN(CCc1ccccc1)C(=S)NCCCN1CCOCC1)OCCO3 | nt | -2 | 60* | i | -12 | nt
Cn1c2c(c(=O)n(C)c1=O)CN(Cc1ccccc1)CN2 | nt | 0 | -6 | nt | 7 | nt
COc1ccc(NC(=O)CCCCCN2C(=O)CCC2=O)cc1Cl | -1 | 1 | -12 | i | 21 | i
COc1cc(CN2C[C@@H](CO)O[C@@H](n3cnc4c(NCc5ccc(F)cc5)ncnc43)C2)cc(OC)c1OC | nt | 2 | -3 | nt | -8 | nt
Clc1ccc2[nH]c3c(NCC4CCCO4)ncnc3c2c1 (stereo unspecified) | 9 | nt | nt | nt | nt | 100*
Cc1noc(/C=C/c2ccco2)c1S(=O)(=O)N1CCC(C(=O)N2c3ccccc3CC2C)CC1 (stereo unspecified) | 2 | 0 | 26* | i | -9 | i
COc1ccc(NC(=O)COC(=O)Cc2ccc(-c3ccccc3)cc2)c(OC)c1 | 0 | 5 | -25 | i | 46* | i
CCOC(=O)C1(C)CCCCCN1C(=O)c1ccc(OC)cc1 (stereo unspecified) | nt | 0 | 25* | nt | -14 | nt
CCC(=O)c1ccc(OCC(=O)Nc2cccc(S(=O)(=O)N(C)c3ccccc3)c2)cc1 | 5 | 17* | 8 | i | -12 | nt
C=CCOc1ccc(C(=O)/C=C2/C(=O)Nc3ccccc32)cc1 | 2 | 1 | 7 | i | 3 | i
COc1ccccc1NS(=O)(=O)c1cccc(NC(=O)c2ccc3ccccc3n2)c1 | 2 | 7 | 10 | i | 8 | i
CC(=O)c1ccc(S(=O)(=O)N2CCC(NC(=O)Nc3cccc(F)c3)CC2)cc1 | 2 | 9 | -13 | -7.9* | 14 | i
